Assay [1] is described as follows: qHTS assay for small molecules that induce genotoxicity in human embryonic kidney cells expressing luciferase-tagged ATAD5 (AID 651632). Also: nearly all actives have a fitted effect of over 15% in size. Also: potency is read from the fitted curve at half-maximal effect. In a few lines:
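Test compounds were delivered by pin tool onto HEK293T reporter cells (2,000/well) expressing ATAD5 fused to luciferase. After 16 hr at 37C, 5% CO2, Amplite was added for 30 min at room temperature and luminescence was measured.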
Background: Quantitative high-throughput screening tests each substance at several concentrations.

Assay [2] can be described thus: qHTS assay for small molecules that induce genotoxicity in human embryonic kidney cells expressing luciferase-tagged ATAD5 - cell viability (AID 651634; calls by dose curve; also: nearly all actives have a fitted effect of over 25% in size; also: potency is read from the fitted curve at half-maximal effect). In a few lines:
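Quantitative high-throughput format. HEK293T cells expressing ATAD5 fused to luciferase were plated at 2,000 cells/well and treated 15.5 hr with compound versus DMSO. Viability was determined by fluorescent live-cell protease substrate, 30 min at 37C.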

Assay [3] in a line: qHTS assay for small molecule disruptors of the mitochondrial membrane potential - cell viability (AID 720634; calls by dose curve;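 also: human HepG2 liver cancer cells; series mostly up to about 83 µM; nearly all actives have a fitted effect of over 20% in size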). In outline:
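Same-well counter-screen: following the MMP dye addition, CellTiter-Glo was added to 1 hr compound-treated HepG2 cells and luminescence read after 30 min at room temperature.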

The nature of assay [4]: qHTS assay to test for compound auto fluorescence at 590 nm (red) in HepG2 cells (AID 720674). In outline: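 Fluorescence at 590 nm emission following 540 nm excitation was recorded from HepG2 wells one hour after compound transfer, with DMSO-only wells as vehicle and Rose Bengal sodium equivalency as the scale.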
Assay [5] in a line: qHTS assay to test for compound auto fluorescence at 535 nm (green) in HepG2 cells (AID 720675). Also: potency is read from the fitted curve at half-maximal effect.
Assay [6] in a line: qHTS assay to test for compound auto fluorescence at 460 nm (blue) in HEK293 cell free culture (AID 720681). In a few lines: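 Compounds were added to cell-free DMEM with 10% FBS and fluorescence read directly. The blue channel used 405 nm excitation and 460 nm emission, with triamterene as the reference fluorophore.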
Assay [7] can be described thus: qHTS assay to test for compound auto fluorescence at 535 nm (green) in HEK293 cell free culture (AID 720682). Also: potency is read from the fitted curve at half-maximal effect. In a few lines:
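Measurement is a direct plate read of green fluorescence (485 nm in, 535 nm out) after compound addition to serum-supplemented DMEM lacking cells, with fluorescein used to express intensities.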

The nature of assay [8]: qHTS assay to test for compound auto fluorescence at 590 nm (red) in HEK293 cell free culture (AID 720683). In a few lines: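 Cell-free wells of DMEM with 10% FBS received compound, and intrinsic fluorescence was read at excitation/emission 540/590 nm. Values expressed as equivalence to Rose Bengal sodium.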
Assay [9] is described as follows: qHTS assay to test for compound auto fluorescence at 460 nm (blue) in HepG2 cell free culture (AID 720685). In a few lines:
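Cell-free plates of MEM plus 10% FBS received 23 nL compound or DMSO vehicle; blue-channel (405/460 nm) intensity scored against triamterene as reference fluorophore.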

The nature of assay [10]: qHTS assay to test for compound auto fluorescence at 535 nm (green) in HepG2 cell free culture (AID 720686). Also: potency is read from the fitted curve at half-maximal effect.
Assay [11] is described as follows: qHTS assay to test for compound auto fluorescence at 460 nm (blue) in HepG2 cells (AID 720687). In a few lines: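 HepG2 cells in MEM with 10% FBS, attached overnight at 37 C, were exposed to compound or DMSO for 1 hr at 37 C, 5% CO2. Blue fluorescence was read at 405/460 nm, with triamterene as reference fluorophore.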
A short description of assay [12]: qHTS assay to identify small molecule antagonists of the glucocorticoid receptor (GR) signaling pathway - cell viability counter screen (AID 720693). Also: nearly all actives have a fitted effect of over 55% in size.
Assay [13] in a line: qHTS assay to identify small molecule antagonists of the thyroid receptor (TR) signaling pathway (AID 743065). Also: nearly all actives have a fitted effect of over 55% in size. Also: potency is read from the fitted curve at half-maximal effect. In outline: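 GH3.TRE-Luc rat pituitary cells (two TREs driving luciferase) were dosed with compound, then stimulated with 1 nM T3 (final) for 23.5 h at 37 C. ONE-Glo luminescence was the read-out, with CellTiter-Fluor fluorescence as the cytotoxicity counter-screen.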

Assay [14] relates to thyroid hormone receptor (rat, GH3 cells). The assay is described as follows: qHTS assay to identify small molecule agonists of the thyroid receptor (TR) signaling pathway (AID 743066; calls by dose curve).
A short description of assay [15]: qHTS assay to identify small molecule antagonists of the estrogen receptor alpha (ER-alpha) signaling pathway - cell viability counter screen (AID 743074; calls by dose curve;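 also: HEK293 cells carrying ER-alpha-UAS-bla reporter stimulated with 17beta-estradiol; nearly all actives have a fitted effect of over 45% in size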).
The nature of assay [16]: qHTS assay to identify small molecule antagonists of the estrogen receptor alpha (ER-alpha) signaling pathway using the BG1 cell line - cell viability counter screen (AID 743081).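 Also: compound given together with 17beta-estradiol as the ER stimulus; series mostly up to about 70 µM; nearly all actives have a fitted effect of over 45% in size.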
The next assay deals with Aromatase (Homo sapiens) (UniProt P11511). The assay is described as follows: qHTS assay to identify aromatase inhibitors (AID 743083). Also: series mostly up to about 70 µM; nearly all actives have a fitted effect of over 55% in size.
Sequence of Aromatase (Homo sapiens) (P11511 whole entry, looked up): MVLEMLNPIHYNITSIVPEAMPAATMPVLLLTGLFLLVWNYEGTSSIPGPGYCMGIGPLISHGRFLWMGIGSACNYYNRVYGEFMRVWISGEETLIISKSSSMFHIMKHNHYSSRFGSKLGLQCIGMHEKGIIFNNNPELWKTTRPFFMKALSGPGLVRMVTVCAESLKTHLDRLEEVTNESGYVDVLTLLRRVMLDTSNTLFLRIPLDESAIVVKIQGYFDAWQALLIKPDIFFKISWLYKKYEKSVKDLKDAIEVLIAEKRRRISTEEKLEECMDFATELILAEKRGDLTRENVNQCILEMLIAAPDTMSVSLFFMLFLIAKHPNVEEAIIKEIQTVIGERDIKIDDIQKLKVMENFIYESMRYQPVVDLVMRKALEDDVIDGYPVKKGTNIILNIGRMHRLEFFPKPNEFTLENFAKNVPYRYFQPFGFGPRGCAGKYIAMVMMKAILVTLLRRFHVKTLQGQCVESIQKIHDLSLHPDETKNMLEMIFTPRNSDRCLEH
Assay [17] is described as follows: qHTS assay to identify aromatase inhibitors - cell viability counter screen (AID 743084).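 Also: cells stimulated with testosterone during compound exposure; nearly all actives have a fitted effect of over 55% in size.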
Assay [18] concerns the target Aryl hydrocarbon receptor (Homo sapiens) (UniProt P35869). Kind of assay: qHTS assay to identify small molecule that activate the aryl hydrocarbon receptor (AhR) signaling pathway (AID 743085).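 Also: HG2L7.5c1 human HepG2 liver cells with stably integrated DRE-driven firefly reporter; series mostly up to about 70 µM; nearly all actives have a fitted effect of over 15% in size.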 In a few lines: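 24 h compound exposure, 37C, HepG2-derived HG2L7.5c1 cells with DRE-responsive luciferase. Readouts: fluorescence viability, then luminescence at room temperature after 30 min.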

Assay [19] in a line: qHTS assay to identify small molecule phospholipidosis (PLD) inducers (AID 1259344; active = well fitted curve in the direction sought with a large enough effect; an effect the other way counts as inactive or inconclusive). In outline: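 Image-based: LipidTOX Red pit count/intensity per well and per cell; HepG2, 24 h compound at 37 C, PFA fixation, Hoechst counterstain.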

Structures are written as SMILES. Values without a mark were called inactive. Records with an inconclusive call do not appear. Calls of active or inactive are those of the source. Unless noted, calls follow the shape of the dose curve; as a rule, active = well fitted curve in the direction sought with a large enough effect in the repeat runs; inconclusive = weak or mixed curves; inactive = no such curve, though single readings can be large; an effect the other way counts as inactive or inconclusive.
% is scaled to controls: 0 for no effect and ±100 for the full control effect; tags tell the direction and shape of the fitted curve or compound fluorescence and quenching.

Sequence of Aryl hydrocarbon receptor (Homo sapiens) (P35869 whole entry, looked up): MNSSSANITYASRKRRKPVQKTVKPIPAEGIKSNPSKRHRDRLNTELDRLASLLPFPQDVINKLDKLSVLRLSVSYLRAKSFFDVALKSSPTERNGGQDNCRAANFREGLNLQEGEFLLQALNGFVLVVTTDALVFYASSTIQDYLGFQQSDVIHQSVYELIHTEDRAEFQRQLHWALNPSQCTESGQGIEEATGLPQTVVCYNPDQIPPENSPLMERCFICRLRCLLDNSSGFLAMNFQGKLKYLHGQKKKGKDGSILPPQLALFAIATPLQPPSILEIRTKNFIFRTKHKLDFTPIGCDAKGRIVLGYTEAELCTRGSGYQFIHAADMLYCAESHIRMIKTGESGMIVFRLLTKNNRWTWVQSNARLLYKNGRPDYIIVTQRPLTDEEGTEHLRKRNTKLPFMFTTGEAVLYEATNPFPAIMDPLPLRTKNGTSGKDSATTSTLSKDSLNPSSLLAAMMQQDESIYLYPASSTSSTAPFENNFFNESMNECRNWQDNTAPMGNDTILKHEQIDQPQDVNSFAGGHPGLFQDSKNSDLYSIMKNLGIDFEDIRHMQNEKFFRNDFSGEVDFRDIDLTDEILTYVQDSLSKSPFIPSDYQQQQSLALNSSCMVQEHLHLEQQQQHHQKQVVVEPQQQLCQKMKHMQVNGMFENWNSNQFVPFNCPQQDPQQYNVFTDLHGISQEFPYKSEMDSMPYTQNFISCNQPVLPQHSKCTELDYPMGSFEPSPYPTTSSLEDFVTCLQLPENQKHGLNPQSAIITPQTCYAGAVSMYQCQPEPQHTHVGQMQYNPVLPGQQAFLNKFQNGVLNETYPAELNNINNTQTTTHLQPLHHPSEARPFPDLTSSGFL

Turning to `CC(=O)[C@@]1(O)CC[C@H]2[C@@H]3CCC4=CC(=O)CC[C@]4(C)C3(F)[C@@H](O)C[C@@]21C` (stereo partly specified), the Potency entry in assay [1], in assay [2], in assay [3], in assay [5], in assay [6] and in [7] was “inactive” in each case. Besides, the Potency result in [9], in assay [10], in assay [11], in assay [12], in [13] and in [14] was “inactive” in each case. The Potency result (in assay [15]; in assay [16]; with Aromatase (Homo sapiens); in assay [17]; in assay [18]; in assay [19]) was “inactive” in each case. Moreover, the result in assay [4] and in assay [8] was inactive.
Consider `CN(C)CCCCCCN(C)C` (tested in a mixture with another compound), for which the Potency entry in assay [2], in assay [3], in assay [5], in assay [6], in assay [7] and in [9] was “inactive” throughout. For the same compound, the Potency result (in [11]; in assay [12]; in assay [13]; in [14]; in assay [16]; with Aromatase (Homo sapiens)) was “inactive” in each case. The Potency entry in assay [17], in assay [18] and in assay [19] was “inactive” in each case. In addition, the call in [4] and in [8] was inactive.
As to `CCN(CC)C(=O)N[C@H]1C[C@@H]2c3cccc4[nH]cc(c34)C[C@H]2N(C)C1`, the Potency result in assay [1], in assay [2], in [3], in [6], in [7] and in [9] was “inactive” throughout. Moreover, the Potency entry in assay [10], in [11], in assay [12], in assay [14], in [15] and in assay [16] was “inactive” each time. In addition, the Potency result (with Aromatase (Homo sapiens); in assay [17]; in assay [19]) was “inactive” throughout. The call in assay [4] and in assay [8] was inactive.
`Oc1ccc2c3c1O[C@H]1[C@@H](O)CC[C@@]4(O)[C@@H](C2)N(CC2CCC2)CC[C@]314`: the Potency result in assay [1], in assay [2], in assay [3], in [5], in assay [6] and in assay [7] was “inactive” throughout. The Potency entry in [9], in [11], in assay [12], in [13], in assay [14] and in assay [15] was “inactive” in each case. The Potency result (in [16]; in the assay with Aromatase (Homo sapiens); in assay [17]; in assay [18]; in [19]) was “inactive” throughout. Besides, the call in assay [4] and in assay [8] was inactive.
Consider `c1ccc2c(c1)Sc1ccccc1N2C[C@@H]1CN2CCC1CC2`, for which the Potency result in assay [1], in assay [2], in assay [3], in assay [5], in [6] and in [7] was “inactive” each time. Further, the Potency result in assay [9], in [10], in [11], in [12], in [15] and in assay [16] was “inactive” throughout. For the same compound, the Potency entry (with Aromatase (Homo sapiens); in assay [17]; in assay [18]; in assay [19]) was “inactive” in each case. The result in assay [4] and in [8] was inactive.
For the compound `O=C1OC2(c3cc(Br)c(O)cc3Oc3c2cc(Br)c(O)[c]3[Hg])c2ccccc21` (stereo unspecified), the Potency entry in [1], in assay [2], in assay [3], in assay [6], in assay [9] and in assay [11] was “inactive” each time. Besides, the Potency result (in [12]; in assay [15]; with Aromatase (Homo sapiens); in assay [17]; in assay [18]; in [19]) was “inactive” throughout. The Potency was 10 µM (active) in assay [5], 10 µM [fluorescent] (active) in assay [7] and 10 µM [fluorescent] (active) in [10].
Consider `CC(C)=CCN1CC[C@]2(C)c3cc(O)ccc3C[C@H]1[C@H]2C`, for which the Potency result in assay [1], in assay [2], in assay [3], in [5], in assay [6] and in assay [7] was “inactive” throughout. In addition, the Potency result in [9], in assay [11], in [12], in assay [14], in assay [15] and in assay [16] was “inactive” each time. Moreover, the Potency result (with Aromatase (Homo sapiens); in assay [17]; in [18]) was “inactive” throughout. The compound was classed as inactive in assay [4] and in assay [8]. The PLD induction in assay [19] was -0.374% [at 3.15 µM].
As to `COc1cc([C@@H]2c3cc4c(cc3[C@@H](O)[C@H]3COC(=O)[C@H]23)OCO4)cc(OC)c1O`, the Potency in assay [1] is 1.88 µM (active); in assay [2], 0.298 µM (active); in assay [13], 0.266 µM (active). Besides, the Potency result in assay [3], in [5], in assay [6], in assay [7], in assay [9] and in assay [10] was “inactive” each time. Further, the Potency result (in assay [11]; in assay [12]; in assay [15]; with Aromatase (Homo sapiens); in assay [17]; in assay [19]) was “inactive” throughout. The result in assay [4] and in assay [8] was inactive.
As to `C#CCN1CC(=O)N(COC(=O)C2C(C=C(C)C)C2(C)C)C1=O` (stereo unspecified), the Potency entry in [1], in assay [2], in assay [3], in assay [5], in assay [6] and in assay [7] was “inactive” each time. The Potency result in [9], in assay [10], in assay [11], in assay [12], in assay [13] and in assay [14] was “inactive” each time. Also, the Potency result (in [15]; in assay [16]; with Aromatase (Homo sapiens); in assay [17]; in assay [18]; in assay [19]) was “inactive” in each case. The result in assay [4] and in assay [8] was inactive.
